Data published in PubChem BioAssay (EPA / NIEHS).
Results filed as inconclusive are left out. The source made the active and inactive calls. How the source made its calls, unless noted: active means hit-call score of the fitted dose curve at least 0.9, where 1 is the maximum; inactive means score below 0.9.

How the values were obtained:
[1] = read-out: E-selectin (Homo sapiens) (UniProt P16581); experiment: BSK_3C_Eselectin: BioMAP Diversity Plus: 3C Assay for Eselectin Biomarker Activity (AID 2283015); conditions: primary human endothelial cells (HUVEC); actives raise or lower the signal
Summary of the method: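 Human vascular endothelium from umbilical vein is exposed to test chemicals for 24 h. E-selectin levels are read by ELISA and compared with DMSO controls.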

[2] = read-out: Interleukin-1 alpha (IL1a), IL1A (gene 3552); experiment: BSK_BE3C_IL1a: BioMAP Diversity Plus: BE3C Assay for Interleukin-1 alpha (IL1a) Biomarker Activity (AID 2283016); conditions: primary human bronchial epithelial cells; actives raise or lower the signal
Summary of the method: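 Human primary bronchial epithelial cells, 24 h chemical exposure; IL-1a quantified by ELISA, fitted bidirectionally against DMSO. Cytotoxicity assessed in parallel by SRB total-protein staining at the time of measurement.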

[3] = read-out: Monocyte Chemoattractant Protein-1 (MCP1), CCL2 (gene 6347); experiment: BSK_4H_MCP1: BioMAP Diversity Plus: 4H Assay for Monocyte Chemoattractant Protein-1 (MCP1) Biomarker Activity (AID 2283018); conditions: primary human endothelial cells (HUVEC); actives raise or lower the signal
Summary of the method: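 Human umbilical vein endothelial cells (4H system) exposed to chemicals for 24 h in 96-well format. MCP-1 measured by ELISA; bidirectional fitting against DMSO, with SRB total-protein staining in parallel cultures for cytotoxicity.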

[4] = read-out: Human Leukocyte Antigen - DR isotype (HLADR), HLA-DRA (gene 3122); experiment: BSK_3C_HLADR: BioMAP Diversity Plus: 3C Assay for Human Leukocyte Antigen - DR isotype (HLADR) Biomarker Activity (AID 2283019); conditions: primary human endothelial cells (HUVEC); actives raise or lower the signal
Summary of the method: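 Endothelial cells from human umbilical vein are treated with test chemical; after 24 h, HLA-DR levels are measured by ELISA. Data are fitted in both directions using DMSO as the baseline.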

[5] = read-out: Interleukin-8 (IL8), CXCL8 (gene 3576); experiment: BSK_3C_IL8: BioMAP Diversity Plus: 3C Assay for Interleukin-8 (IL8) Biomarker Activity (AID 2283020); conditions: primary human endothelial cells (HUVEC); actives raise or lower the signal
Summary of the method: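 Primary human umbilical vein endothelial cells were dosed for 24 h. IL-8 was quantified by ELISA and fitted bidirectionally against DMSO. Cytotoxicity was assessed in parallel cultures by SRB staining at 560 nm.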

[6] = read-out: Monokine induced gamma interferon (MIG), CXCL9 (gene 4283); experiment: BSK_3C_MIG: BioMAP Diversity Plus: 3C Assay for Monokine induced gamma interferon (MIG) Biomarker Activity (AID 2283021); conditions: primary human endothelial cells (HUVEC); actives raise or lower the signal;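 on AC50: MIG protein level measured by immunoassay in the treated endothelial cultures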
Summary of the method: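 HUVEC primary endothelial cultures dosed with chemical; MIG quantified by ELISA at 24 h. Data fitted bidirectionally against DMSO control, with parallel SRB total-protein staining for cytotoxicity.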

[7] = molecular target: human Vitamin D Receptor (VDR), VDR (gene 7421) (UniProt P11473); experiment: ATG_VDR_TRANS: Attagene TRANS-FACTORIAL HepG2 Assay for human Vitamin D Receptor (VDR) (AID 2283022; active means hit-call score of the fitted dose curve at least 0.9, where 1 is the maximum)
Sequence of human Vitamin D Receptor (VDR), VDR (gene 7421) (P11473 whole entry, looked up, the tested form may be a part): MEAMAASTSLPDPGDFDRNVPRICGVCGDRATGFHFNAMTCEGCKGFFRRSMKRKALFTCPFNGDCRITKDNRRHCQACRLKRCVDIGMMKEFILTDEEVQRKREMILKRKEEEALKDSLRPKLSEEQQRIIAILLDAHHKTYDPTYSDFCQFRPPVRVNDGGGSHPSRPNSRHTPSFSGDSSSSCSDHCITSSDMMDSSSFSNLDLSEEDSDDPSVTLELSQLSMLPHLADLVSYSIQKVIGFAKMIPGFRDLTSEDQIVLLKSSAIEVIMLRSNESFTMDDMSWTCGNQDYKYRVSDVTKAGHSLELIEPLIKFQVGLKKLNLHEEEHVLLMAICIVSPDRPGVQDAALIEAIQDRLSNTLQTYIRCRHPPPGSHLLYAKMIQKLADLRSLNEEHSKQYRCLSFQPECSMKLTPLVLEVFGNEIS
Summary of the method: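 Fluorescence of labelled reporter cDNA fragments, resolved by capillary electrophoresis, gives mRNA induction after 24 h treatment of HepG2 cells carrying transfected Gal4-fusion reporter units. Activity is fitted in the positive direction with DMSO as baseline.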

[8] = BSK_3C_SRB: Viability Assessment in the BioMAP Diversity Plus: 3C Assay (AID 2283023); conditions: primary human endothelial cells (HUVEC);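 further: cells read 24 h after compound dosing; fitted both ways against DMSO so a hit may be signal rise or drop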
Summary of the method: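 Cells were dosed with chemical, cultured 24 h, fixed with 10% TCA, stained with 0.1% SRB and read at 560 nm. Human umbilical vein endothelium was used; DMSO served as negative control and baseline.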

[9] = read-out: Matrix Metallopeptidase 1 (MMP1), MMP1 (gene 4312); experiment: BSK_BE3C_MMP1: BioMAP Diversity Plus: BE3C Assay for Matrix Metallopeptidase 1 (MMP1) Biomarker Activity (AID 2283024); conditions: primary human bronchial epithelial cells; actives raise or lower the signal
Summary of the method: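 Human primary bronchial epithelial cells (BE3C system) dosed for 24 h; MMP-1 quantified by ELISA. Bidirectional fit against DMSO; cytotoxicity tracked in parallel cultures by SRB total-protein staining.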

[10] = BSK_3C_Vis: BioMAP Diversity Plus: 3C Assay for Morphology Visualization (AID 2283025); conditions: primary human endothelial cells (HUVEC);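 further: fitted both ways so gain or loss versus DMSO counts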;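 on AC50: light microscopy image of cell morphology used as background control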
Summary of the method: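 Human umbilical vein endothelial cell morphology was inspected by light microscopy 24 h after chemical dosing; scored bidirectionally relative to DMSO.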

[11] = read-out: Pselectin, SELP (gene 6403); experiment: BSK_4H_Pselectin: BioMAP Diversity Plus: 4H Assay for Pselectin Biomarker Activity (AID 2283026); conditions: primary human endothelial cells (HUVEC); actives raise or lower the signal
Summary of the method: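 Primary human umbilical vein endothelial cells were treated 24 h, and cell-surface P-selectin was then quantified by ELISA. Bidirectional fit versus DMSO; cytotoxicity checked in parallel cultures by SRB total-protein staining.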

[12] = BSK_4H_SRB: Viability Assessment in the BioMAP Diversity Plus: 4H Assay (AID 2283027); conditions: primary human endothelial cells (HUVEC);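 further: cells exposed to compound for 24 h before staining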;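 on AC50: curves fitted both ways versus DMSO so AC50 may be loss or gain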
Summary of the method: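 Human umbilical vein endothelial cells were dosed with chemical and, after 24 h, fixed with 10% TCA, stained with 0.1% sulforhodamine B, and read at 560 nm to give total protein as a cytotoxicity measure. Bidirectional fitting relative to DMSO control.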

[13] = BSK_BE3C_SRB: Viability Assessment in the BioMAP Diversity Plus: BE3C Assay (AID 2283028); conditions: primary human bronchial epithelial cells;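 on AC50: fitted both ways so AC50 may mark signal gain or loss versus DMSO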
Summary of the method: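 Overt cytotoxicity was assessed as total protein in confluent human primary bronchial epithelial cultures 24 h after chemical addition, using 0.1% sulforhodamine B staining read at 560 nm.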

[14] = read-out: Thrombomodulin, THBD (gene 7056); experiment: BSK_3C_Thrombomodulin: BioMAP Diversity Plus: 3C Assay for Thrombomodulin Biomarker Activity (AID 2283029); conditions: primary human endothelial cells (HUVEC); actives raise or lower the signal
Summary of the method: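 Human umbilical vein endothelial cells were exposed to chemicals for 24 h; cell-surface thrombomodulin quantified by ELISA, with bidirectional fitting against DMSO baseline.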

[15] = read-out: Urokinase-type plasminogen activator receptor (uPAR), PLAUR (gene 5329); experiment: BSK_4H_uPAR: BioMAP Diversity Plus: 4H Assay for Urokinase-type plasminogen activator receptor (uPAR) Biomarker Activity (AID 2283030); conditions: primary human endothelial cells (HUVEC); actives raise or lower the signal
Summary of the method: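 Chemicals are dosed onto human vascular endothelial primary cells (umbilical vein). After 24 h, uPAR is read by ELISA. Gain or loss of signal is fitted relative to DMSO.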

[16] = read-out: Vascular endothelial growth factor receptor 2 (Homo sapiens) (UniProt P35968); experiment: BSK_4H_VEGFRII: BioMAP Diversity Plus: 4H Assay for Vascular endothelial growth factor receptor 2 (VEGFR2) Biomarker Activity (AID 2283031); conditions: primary human endothelial cells (HUVEC); actives raise or lower the signal;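 on AC50: cell-surface VEGFR2 protein level quantified by ELISA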
Summary of the method: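 VEGFRII levels on human vascular endothelial primary cells were determined by ELISA at 24 hours post-dosing, with gain- or loss-of-signal fitted against DMSO controls.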

[17] = read-out: Human Leukocyte Antigen - DR isotype (HLADR), HLA-DRA (gene 3122); experiment: BSK_BE3C_HLADR: BioMAP Diversity Plus: BE3C Assay for Human Leukocyte Antigen - DR isotype (HLADR) Biomarker Activity (AID 2283032); conditions: primary human bronchial epithelial cells; actives raise or lower the signal
Summary of the method: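 Human primary bronchial epithelial cells (BE3C system) exposed to compound for 24 hours; cell-surface HLA-DR measured by ELISA, fitted bidirectionally relative to DMSO. Total protein by SRB in parallel cultures tracked cytotoxicity.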

[18] = read-out: Vascular cell adhesion molecule 1 (VCAM1), VCAM1 (gene 7412); experiment: BSK_4H_VCAM1: BioMAP Diversity Plus: 4H Assay for Vascular cell adhesion molecule 1 (VCAM1) Biomarker Activity (AID 2283033); conditions: primary human endothelial cells (HUVEC); actives raise or lower the signal
Summary of the method: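 Primary human umbilical vein endothelial cells, 4H stimulation system, treated for 24 h; cell-surface VCAM-1 quantified by ELISA. Bidirectional fitting against DMSO; cytotoxicity tracked by SRB total-protein staining in parallel cultures.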

[19] = read-out: Monocyte Chemoattractant Protein-1 (MCP1), CCL2 (gene 6347); experiment: BSK_3C_MCP1: BioMAP Diversity Plus: 3C Assay for Monocyte Chemoattractant Protein-1 (MCP1) Biomarker Activity (AID 2283017); conditions: primary human endothelial cells (HUVEC); actives raise or lower the signal
Summary of the method: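 Endothelial cells from human umbilical vein are dosed with chemical, cultured 24 h, then assayed for MCP-1 by ELISA; both increases and decreases are modelled against DMSO controls.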

[20] = read-out: Interferon-gamma inducible Protein 10 (IP10), CXCL10 (gene 3627); experiment: BSK_BE3C_IP10: BioMAP Diversity Plus: BE3C Assay for Interferon-gamma inducible Protein 10 (IP10) Biomarker Activity (AID 2283034); conditions: primary human bronchial epithelial cells; actives raise or lower the signal
Summary of the method: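 Primary human bronchial epithelial cells, with IP-10 measured by ELISA 24 hours after chemical dosing. Bidirectional fit against DMSO; cytotoxicity checked by SRB total protein staining in parallel cultures.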

Measured: AC50

Sequence of E-selectin (Homo sapiens) (P16581 whole entry, looked up): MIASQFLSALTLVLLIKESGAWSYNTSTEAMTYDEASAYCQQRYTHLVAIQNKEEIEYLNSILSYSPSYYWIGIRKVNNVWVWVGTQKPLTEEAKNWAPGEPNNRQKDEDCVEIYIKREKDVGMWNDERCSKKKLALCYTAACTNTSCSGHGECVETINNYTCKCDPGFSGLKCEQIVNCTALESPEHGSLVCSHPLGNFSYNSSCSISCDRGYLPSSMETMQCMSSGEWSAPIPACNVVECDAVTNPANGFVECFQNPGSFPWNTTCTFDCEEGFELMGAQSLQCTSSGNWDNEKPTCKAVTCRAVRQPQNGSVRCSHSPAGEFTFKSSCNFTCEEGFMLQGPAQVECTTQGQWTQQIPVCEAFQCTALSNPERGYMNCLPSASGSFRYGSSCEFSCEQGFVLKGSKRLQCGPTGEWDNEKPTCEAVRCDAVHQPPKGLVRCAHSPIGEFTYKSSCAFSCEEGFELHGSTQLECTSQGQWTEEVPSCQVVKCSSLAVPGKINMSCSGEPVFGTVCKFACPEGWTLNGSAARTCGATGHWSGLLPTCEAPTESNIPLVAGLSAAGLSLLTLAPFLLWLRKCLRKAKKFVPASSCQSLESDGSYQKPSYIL

Nc1nc2ncc(CNc3ccc(C(=O)N[C@@H](CCC(=O)O)C(=O)O)cc3)nc2c(=O)[nH]1
not listed: [19] | [20]
inactive: all other assays above

CCCCCCc1ccc(O)cc1O
inactive: [7] | [9] | [14] | [16]
active: [2] 33 µM | [19] 32.5 µM | [3] 16.2 µM | [4] 39 µM | [5] 32.4 µM | [6] 3.97 µM | [8] 34.9 µM | [10] 39.8 µM | [11] 32.3 µM | [12] 32.5 µM | [13] 35.5 µM | [15] 36.6 µM | [17] 29.5 µM | [18] 31.8 µM

C=CCCCCCCCCC(=O)O
not listed: [19]
inactive: all other assays above

Cc1ccc(C)c(O)c1
not listed: [19]
inactive: all other assays above

Oc1ccc2c(c1)-c1ccccc1C2
active: [8] 19.6 µM | [10] 39 µM | [12] 10.2 µM
not listed: [19] | [20]
inactive: all other assays above

CCn1nc(Cc2ccccc2)cc1C1CCN(C[C@H]2C[C@H](N(C)[C@@H](C(=O)O)C(C)C)C[C@@H]2c2cccc(F)c2)CC1
not listed: [1] | [20]
inactive: all other assays above

O=C1OC(=O)C2C3C=CC(C3)C12 (stereo unspecified)
not listed: [1] | [19]
inactive: all other assays above

Cc1c(-c2cccnc2)c2ccccc2n1CCCCC(=O)O
not listed: [1] | [7] | [19]
inactive: all other assays above

CC(=O)OC[C@H]1O[C@@](COC(C)=O)(O[C@H]2O[C@H](COC(C)=O)[C@@H](OC(C)=O)[C@H](OC(C)=O)[C@H]2OC(C)=O)[C@@H](OC(C)=O)[C@@H]1OC(C)=O
not listed: [1] | [19]
inactive: all other assays above

C1=CCCC=CCCC=CCC1
not listed: [1] | [7]
inactive: all other assays above

O=C(O)CC(O)C(=O)O (stereo unspecified)
not listed: [1] | [7] | [19]
inactive: all other assays above

CCOC(=O)c1ccc(C2CCC(NC[C@H](O)COc3ccc(O)c(NS(C)(=O)=O)c3)CC2)cc1 (stereo partly specified)
active: [4] 31.1 µM | [5] 27.7 µM | [8] 25.1 µM | [10] 37.1 µM | [11] 27 µM | [12] 27.5 µM
not listed: [1] | [7] | [19] | [20]
inactive: all other assays above

CNS(=O)(=O)c1cc(C(=O)N2CCC(CCN3C4CCC3CC(n3c(C)nc5ccccc53)C4)(c3cccc(F)c3)CC2)c(Cl)cc1F (stereo unspecified)
active: [19] 33.7 µM | [4] 28.9 µM | [5] 29.4 µM | [8] 20.6 µM | [9] 20 µM | [10] 15.2 µM | [11] 13.2 µM | [12] 11.8 µM | [15] 0.148 µM
not listed: [1] | [7]
inactive: all other assays above

CN(C)c1ccc(Cc2ccc(N(C)C)cc2)cc1
active: [4] 31.8 µM | [5] 20 µM | [9] 12.6 µM | [11] 32.8 µM | [17] 36.3 µM
not listed: [1] | [19] | [20]
inactive: all other assays above

O=c1[nH]c2ccc(S(=O)CCN3CCC(Cc4ccc(F)cc4)CC3)cc2o1 (stereo unspecified)
active: [3] 4.88 µM | [12] 3.97 µM | [15] 12.8 µM | [18] 15.3 µM
not listed: [1]
inactive: all other assays above

CC[C@H]1OC(=O)[C@H](C)[C@@H](O[C@H]2C[C@@](C)(OC)[C@@H](O)[C@H](C)O2)[C@H](C)[C@@H](O[C@@H]2O[C@H](C)C[C@H](N(C)C)[C@H]2O)[C@](C)(O)C[C@@H](C)C(=O)[C@H](C)[C@@H](O)[C@]1(C)O
not listed: [1]
inactive: all other assays above

CC(C)CC(C)(O)C#CC(C)(O)CC(C)C (stereo unspecified)
not listed: [1] | [7] | [16]
inactive: all other assays above

CCOC(=O)COc1ccc2c(c1)CC(NCC(O)c1cccc(Cl)c1)CC2 (stereo unspecified)
active: [3] 28.2 µM | [4] 27.6 µM | [5] 32.1 µM | [6] 28.3 µM | [8] 26.7 µM | [10] 34.2 µM | [11] 29.8 µM | [12] 28.1 µM | [15] 28.7 µM | [16] 34.5 µM | [17] 30.3 µM | [18] 30 µM | [20] 30.3 µM
inactive: [2] | [9] | [13] | [14]
